Results filed as inconclusive are left out. Calls of active or inactive are those of the source. The calls were made as follows, unless noted: active = hit-call score of the fitted dose curve at least 0.9, where 1 is the maximum; inconclusive = response in the unintended direction; inactive = score below 0.9.
assay: CCTE_Shafer_MEA_dev_bursting_electrodes_number: CCTE's Neural Network Formation Assay for Number of Bursting Electrodes, Shafer Lab (AID 2284043);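 as to AC50: potency is for loss of bursting electrodes relative to DMSO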
How it was run: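 Primary rat cortical neurons were cultured on PEI-coated 48-well MEA plates (16 electrodes/well) and exposed from plating through day 12, with compound renewed at feeds on DIV 5 and 9. Electrodes bursting ≥1 per 2 min were counted on DIV 5, 7, 9, 12; trapezoidal AUC taken.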

Compound | outcome | AC50
Nc1nc2ncc(CNc3ccc(C(=O)N[C@@H](CCC(=O)O)C(=O)O)cc3)nc2c(=O)[nH]1 | inactive | 
Cn1c(=O)c2c(ncn2C)n(C)c1=O | inactive | 
CCC(C)(C)C(=O)O[C@H]1C[C@@H](C)C=C2C=C[C@H](C)[C@H](CC[C@@H]3C[C@@H](O)CC(=O)O3)[C@H]21 |  | 1060 nM (active)
O=C1CCC(N2C(=O)c3ccccc3C2=O)C(=O)N1 (stereo not given) | inactive | 
CC[C@H]1OC(=O)[C@H](C)[C@@H](O[C@H]2C[C@@](C)(OC)[C@@H](O)[C@H](C)O2)[C@H](C)[C@@H](O[C@@H]2O[C@H](C)C[C@H](N(C)C)[C@H]2O)[C@](C)(O)C[C@@H](C)C(=O)[C@H](C)[C@@H](O)[C@]1(C)O | inactive | 
CNCc1ccc(NC(=O)c2c[nH]c3c2C(=O)CCC3)cc1 |  | 1980 nM (active)
COc1ccc(-n2nc(C(F)F)cc2-c2ccc(S(C)=O)cc2)cc1 (stereo not given) |  | 10000 nM (active)
O=P(OC(CCl)CCl)(OC(CCl)CCl)OC(CCl)CCl | inactive | 
CC[C@H](C)C(=O)O[C@H]1C[C@@H](C)C=C2C=C[C@H](C)[C@H](CC[C@@H]3C[C@@H](O)CC(=O)O3)[C@H]21 |  | 1910 nM (active)
NC(=O)NO | inactive | 

assay: CCTE_Shafer_MEA_dev_per_burst_interspike_interval: CCTE's Neural Network Formation Assay for Burst Interspike Interval, Shafer Lab (AID 2284044; active = hit-call score of the fitted dose curve at least 0.9, where 1 is the maximum; inactive = score below 0.9;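 also: mean spike spacing inside bursts as AUC over recordings on days 5 7 9 12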;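 as to AC50: potency for a decrease of within-burst interspike interval below DMSO level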)
How it was run: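 Primary rat cortical neurons on 48-well MEA plates, exposed from day 0 through day 12, treatment renewed at DIV 5 and 9. Within-burst interspike interval recorded days 5, 7, 9, 12, well-averaged, summarised as AUC; negative fit versus DMSO.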

Compound | outcome | AC50
Nc1nc2ncc(CNc3ccc(C(=O)N[C@@H](CCC(=O)O)C(=O)O)cc3)nc2c(=O)[nH]1 | inactive | 
Cn1c(=O)c2c(ncn2C)n(C)c1=O | inactive | 
CCC(C)(C)C(=O)O[C@H]1C[C@@H](C)C=C2C=C[C@H](C)[C@H](CC[C@@H]3C[C@@H](O)CC(=O)O3)[C@H]21 | inactive | 
O=C1CCC(N2C(=O)c3ccccc3C2=O)C(=O)N1 (stereo not given) | inactive | 
CC[C@H]1OC(=O)[C@H](C)[C@@H](O[C@H]2C[C@@](C)(OC)[C@@H](O)[C@H](C)O2)[C@H](C)[C@@H](O[C@@H]2O[C@H](C)C[C@H](N(C)C)[C@H]2O)[C@](C)(O)C[C@@H](C)C(=O)[C@H](C)[C@@H](O)[C@]1(C)O | inactive | 
CNCc1ccc(NC(=O)c2c[nH]c3c2C(=O)CCC3)cc1 | inactive | 
COc1ccc(-n2nc(C(F)F)cc2-c2ccc(S(C)=O)cc2)cc1 (stereo not given) | inactive | 
O=P(OC(CCl)CCl)(OC(CCl)CCl)OC(CCl)CCl | inactive | 
CC[C@H](C)C(=O)O[C@H]1C[C@@H](C)C=C2C=C[C@H](C)[C@H](CC[C@@H]3C[C@@H](O)CC(=O)O3)[C@H]21 |  | 2900 nM (active)
NC(=O)NO | inactive | 

Reference: PubChem BioAssay (EPA / NIEHS)
